Pf Dd2 growth – Plasmodium falciparum Dd2 growth inhibition; hit rate 4.3% among 120,000; Potency, µM (top dose mostly 28.9 µM), for the others: at the top dose activity, negative = inhibition, usual class: inhibitors; AID 1347417; P. falciparum Dd2 growth, SYBR Green, 72 h; active = well fitted inhibition curve with a large enough effect;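 also: plate controls were DMSO vehicle for no effect and reference drug for full effect; nearly all actives have a fitted effect of over 65% in size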
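Infected erythrocytes (Dd2, 0.3% parasitemia, 2.5% hematocrit final) are added to compound in RPMI-1640/Albumax II medium, grown 72 h at 37C in low oxygen, then lysed with saponin/Triton-X containing SYBR Green and read by fluorescence.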
* = called active by the depositor; i = inactive; [ ] = remark or other dose. Only a selection was taken, and hits are over-represented in it overall. Potency is read from the fitted curve at half-maximal effect.

SMILES | Pf Dd2 growth
COc1ccc(NC(=O)O[C@@H]2C=C[C@H](c3c(C)nn(-c4ccccc4C)c3C)C2)cc1 | i
Cc1ccc(Sc2c(C)nn(C(=O)c3ccc(Br)cc3)c2C)cc1 | 27%
COc1ccc(C(=O)NC2CCN(C(=O)N3CC4CC(C3)[C@H]3CCCC(=O)N3C4)CC2)cn1 (stereo partly drawn) | i
COc1ccccc1NC(=O)C1=C(C)Nc2c(C(=O)Nc3ccc(C)cc3)cnn2C1c1cccc(OC)c1OC (stereo not drawn) | 13%
COc1ccc(-c2nc(C)nc3c2CCN(Cc2ccc(F)cc2)CC3)cc1 | i
Cc1cc(C)n(CCc2nc3c4ccccc4nc(N4CCN(c5ccccc5F)CC4)n3n2)n1 | 39%
Cn1ncc(N2CCC(C(=O)Nc3ccccc3)C2)cc1=O (stereo not drawn) | 18%
Cc1ccc(O)c(NC(=O)c2ccc(Br)c(S(=O)(=O)N3CCCCC3)c2)c1 | 6.3µM*
C[C@@H]1CN(C(=O)Cc2cccnc2)C[C@H]1c1nc(-c2ccncc2)no1 | -3%
CCOc1ccc(NC(=O)C(C)n2c(=O)cc(-c3ccccc3)c3c(C)nn(C)c32)cc1 (stereo not drawn) | 50%
Cc1cnc(C(=O)N2CCC(N3C(=O)C(O)C34CCCCC4)CC2)cn1 (stereo not drawn) | -16%
O=C(Cc1ccsc1)N1CCC2(CC1)CC(N(Cc1ccccc1)C1CC1)CCO2 (stereo not drawn) | -9%
COc1cccc(Nc2cc3c(cn2)NCCN(Cc2ccccc2)C3)c1 | i
CCOC(=O)C1=C(C)N=C2SCCC(=O)N2C1c1ccc(OCc2ccccc2)cc1 (stereo not drawn) | 61%
Cc1ccccc1-n1nc(C)c(CCC(=O)N(C)C(C)C)c1Oc1ccccc1F | 6.3µM*
CCOC(=O)c1ccc2ncc(C(=O)OCC)c(Nc3ccc(C)c(Br)c3)c2c1 | i
COCC(=O)Nc1ccc(-c2noc([C@@H]3CCCN3Cc3cc4ccccc4o3)n2)cn1 | -16%[44.1 µM]
CN(C)CCNC(=O)c1ccc2c(=O)n3c(nc2c1)CCCCC3 | -20%
CC(=O)N1CCOc2cc(S(=O)(=O)Nc3cccc(C(F)(F)F)c3)c(Cl)cc21 | 13µM*
Cc1ccsc1CN(Cc1ccco1)c1cnc(S(C)(=O)=O)nc1C(=O)Nc1ccc(Cl)cc1 | 4.5µM*
COc1ccccc1N1CCN(C(=O)CSc2nc(C)cc(=O)[nH]2)CC1 | 54%
COc1ccc(CN2CCC3(CC2)CNc2ccccc2[S+](=O)([O-])N3)cc1 | i
COc1ccccc1NC(=O)CSc1nc(-c2ccc(C)cc2)nc2c1Cc1c(CO)cnc(C)c1O2 | -25%
CCCN(CCC)CCNC(=O)CN1C(=O)COc2ccc(S(=O)(=O)N3CCOCC3)cc21 | i
Fc1ccc2c(c1)NC(c1ccncc1)=NC(c1cccs1)=N2 | i
SMILES | Pf Dd2 growth
CCOC(=O)c1ccc(OCC2c3cc(OC)c(OC)cc3CCN2C(=O)c2ccc(S(=O)(=O)N3CCCC3)cc2)cc1 (stereo not drawn) | 11µM*
O=C(Cn1cnc2ccccc2c1=O)N1CC[C@H](CO)[C@H](O)C1 | -5%
O=C(C1CCC(=O)N(C2CCCC2)C1)N1CCN(c2nccs2)CC1 (stereo not drawn) | -5%
CCOC(=O)c1cnc2c(C)cccc2c1Nc1ccc(OC(C)C)cc1 | -30%
Nc1c(C(=O)Nc2ccc(Cl)cc2F)sc2nc(-c3cccs3)ccc12 | 0%
Cc1ccc(NC(=O)NCC2CCOCC2)cc1 | -29%
O=c1[nH]nc2n1CCN(Cc1ccccc1F)CC2 | i
CCC(C)(C)C(=O)N1CC2CC(C1)[C@H]1CCCC(=O)N1C2 (stereo partly drawn) | 5%
CC(C)(Oc1nn(CCN2CCOCC2)c2ccccc12)C(=O)NCc1ccncc1 | i
COc1ccc(Nc2cc(C(=O)NCCCN(C)Cc3ccccc3)c3ccccc3n2)c(OC)c1 | 17%
COC(=O)CS(=O)(=O)c1nc2ccccc2nc1N1CCCCC1 | i
CC(C)c1ccc(OCc2nc3c(n2Cc2ccccc2)C(=O)N(CC2CCOCC2)CCN3)cc1 | -23%
O=C(Cc1c[nH]c2ncc(-c3cccc(OC(F)(F)F)c3)cc12)NCc1cccnc1 | 4µM*
Cc1cccc(NC(=O)c2ccc(Cn3nc(N4CCN(c5ccccc5)CC4)ccc3=O)o2)c1C | 11µM*
Cc1cccc(/C=C/c2onc(C)c2S(=O)(=O)N2CCC(C(=O)N3CCC(C)CC3)CC2)c1 | 57%
O=C(Cn1ncc2c3ccccc3n(Cc3ccc(F)cc3)c2c1=O)NCCCN1CCCCC1 | 5µM*
CCN(CC)c1cc(CCC(=O)NCCN2CCCCCC2)ccn1 | 3.5µM*
O=c1[nH]c(C2CCCN(CC3CCCC3)C2)nc2ccc(F)cc12 (stereo not drawn) | 2.2µM*
O=C(NCc1cccc(F)c1)c1cnc2c(c1)N(C(=O)Cc1cccc(C(F)(F)F)c1)CCC2 | 13%
COc1cc(NC(=O)Nc2cccc(-c3noc(C)n3)c2)cc(OC)c1OC | i
O=C(c1ccc2cc[nH]c2c1)N1CCCC(c2nn[nH]n2)C1 (stereo not drawn) | 4%
O=c1c2ccccc2n(Cc2c(F)cccc2Cl)c(=O)n1Cc1ccccc1 | -2%
COc1ccc(C(=O)Nc2ccc(-c3nnc4n3CCCCC4)cc2)cc1OC | -14%
Cc1ccccc1-n1nc(CO)c(C(=O)NCCc2ccccc2)n1 | 34%
COc1ccc(-c2cc(N3CCCC(NC(=O)c4cc(F)ccc4F)C3)n[nH]2)cc1 (stereo not drawn) | -21%
SMILES | Pf Dd2 growth
Cc1n[nH]c(C)c1CNC(=O)C12CCCC=C1N(C1CCCC1)C(=O)CC2 (stereo not drawn) | i
O=C(Cn1nc2c(cc1=O)CCCC2)NCCc1cccc(F)c1 | 8%
Cc1cn2nnc(C(=O)NCC3CC3)c2c(=O)[nH]1 | 42%
CCN1CCN(c2nc3c(S(=O)(=O)c4ccc(C)cc4)nnn3c3ccsc23)CC1 | i
Fc1ccc2nc([C@H]3CCN(Cc4cccs4)C3)[nH]c2c1 | 11µM*
CC(C)(N)c1cn(C2CCN(Cc3cccn3-c3ncccn3)CC2)nn1 | 1%
O=C(c1ccc2c(c1)N(Cc1ccc(Cl)cc1)C(=O)c1ccccc1S2=O)N1CCCCC1 (stereo not drawn) | -11%
COc1ccccc1N1CCN(C(=O)c2ccc3c(c2)N(Cc2ccccc2)C(=O)c2ccccc2S3(=O)=O)CC1 | 7.1µM*
COc1ccc(/C=C/C(=O)Nc2nc3n(n2)C(c2ccccc2)C=C(c2ccccc2)N3)cc1 (stereo not drawn) | 7.9µM*
CC(NC(=O)C1CCN(C(=O)c2ncn3c2COC(c2ccc(Cl)cc2)C3)CC1)c1ccccc1 (stereo not drawn) | -16%
COc1ccc2nc(NC(=O)c3nc(S(=O)(=O)Cc4ccccc4F)ncc3Cl)sc2c1 | -7%
Cc1ccccc1CNC(=O)c1ccc(-n2c(C)cc3c2CCCC3)cc1 | 10µM*
COCCOc1cc(C)c2c(c1C)C[C@H](C(C)C(=O)N1CCOCC1)CC2 (stereo partly drawn) | -3%[44.1 µM]
Cc1ccc(NC(=O)Cn2c(-c3ccc(F)cc3)nc(C)c(CCO)c2=O)c(Cl)c1 | i
Cc1c(-c2ccc(Cl)cc2)c(=O)oc2c(CN3CCN(C)CC3)c(O)ccc12 | 10µM*

Assay outcomes deposited in PubChem BioAssay by National Center for Advancing Translational Sciences (NCATS).
